# Screening results as filed in PubChem BioAssay.
# Only some compounds are listed: those with a hit (about 2.8% of all), similar ones and a draw of the others.
# SIRT5 inh – blocks human SIRT5 desuccinylation of peptide; Purified SirT5, succinyl-peptide AMC, trypsin-coupled fluorescence; Q9NXA8; inhibition, % at 15 µM; AID 652115; 330,000 tested, 1.1% active; in the data active = inhibition above about 15%
# dFosB activator – activators of mouse delta FosB homodimer; purified delta FosB, TAMRA-CDK5 oligo fluorescence polarization; percent of positive-control signal above neutral wells; activation, % at 25 µM; 340,000 tested, 0.99% active; P13346;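 active = mean activation above about 17%, with every replicate also reaching it, limit read from the data, passing the limit was not always enough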
# PglD inh – inhibitors of Campylobacter jejuni PglD acetyltransferase; 360,000 tested, 0.098% active; inhibition, % at 12.5 µM; AID 602405; purified PglD enzyme, DTNB colorimetric CoA detection; in the data active = inhibition above about 16%, passing the limit was not always enough
# PvdQ acylase – P. aeruginosa PvdQ acylase inhibition; inhibition, % at 10 µM; AID 488965; purified PvdQ acylase, fluorescence plate reader; 340,000 tested, 0.063% active; in the data active = inhibition above about 30%, passing the limit was not always enough
# FGF22 binding – shifts melting point of recombinant human FGF22. Q9HCT0. recombinant FGF22 thermal shift, SYPRO orange fluorescence; percent of sucrose octasulfate shift, DMSO zero. activity (Tm shift, normalised), % at 9.99 µM. 340,000 tested, 1.5% active;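 active = mean Tm shift, scaled 0 neutral to 100 positive control, at about 1.3% or above, every replicate too, limit read from the data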
# Target sequence (Q9HCT0 whole entry, looked up): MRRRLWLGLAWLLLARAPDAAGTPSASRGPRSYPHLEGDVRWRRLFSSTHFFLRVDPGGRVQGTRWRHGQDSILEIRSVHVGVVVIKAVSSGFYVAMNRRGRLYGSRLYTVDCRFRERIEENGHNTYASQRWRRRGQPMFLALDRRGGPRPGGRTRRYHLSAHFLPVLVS
# CDK5 inh – blocks human CDK5/p35 kinase activity. inhibition, % at 10 µM. Q00535+Q15078. Recombinant CDK5/p35, ADP-Glo luminescence, 60 min. 330,000 tested, 0.01% active;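 active = highest replicate inhibition of at least 50% and at least 75% of replicates reaching 50%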
# A number is an active result; - = inactive; . = no result given; ! = not active in a repeat.
SMILES,SIRT5 inh,dFosB activator,PglD inh,PvdQ acylase,FGF22 binding,CDK5 inh
CO[C@H]1CN(C)C(=O)c2cc(NS(=O)(=O)c3cccc(F)c3)ccc2OC[C@H](C)N(Cc2cc(F)ccc2F)C[C@@H]1C,16,.,-,.,-,.
CCC1(C)CN=C(c2ccccc2)NC1 (stereo not drawn),-,-,-,-,-,-
Cc1cc(-c2nn(-c3ccccc3F)cc2CN2CCCC(CO)C2)c(C)s1 (stereo not drawn),-,-,-,-,43,-
COc1cc(Cl)c(CNC[C@H]2O[C@@H](n3cnc(C(N)=O)n3)[C@H](O)[C@@H]2O)c(Cl)c1O,.,-,-,-,43,-
CCc1nc2ccc(C(=O)N(CC)CCN(C)C)cn2c1N(CC)C(=O)NCCc1ccccc1,29,.,-,.,-,.
CN(C=O)c1ccc(CSc2ccccc2)cc1,36,-,-,-,-,-
CC(=O)C1=C(O)C(=O)N(c2ccc(S(=O)(=O)Nc3nccs3)cc2)C1c1ccc([N+](=O)[O-])cc1 (stereo not drawn),-,-,.,-,-,-
O=C(NC1CCC1)[C@H]1[C@H](CO)[C@H]2Cn3c(ccc(-c4ccccc4)c3=O)[C@@H]1N2CC1CC1,-,.,-,.,-,.
CCC(=O)N[C@H]1C=C[C@H](CC(=O)NCc2ccccc2OC)O[C@@H]1CO,-,.,-,.,-,.
COc1cccc(CNC[C@H]2O[C@@H](n3cnc(C(N)=O)n3)[C@H](O)[C@@H]2O)c1OCc1ccc(F)cc1Cl,.,-,-,-,-,-
COc1ccccc1C1=NOC(COC(=O)c2ccc(Br)cc2)C1 (stereo not drawn),-,-,-,-,43,-
Cc1nc(S/C(=C/c2ccc(OCc3ccc(C(=O)O)cc3)cc2)C(=O)O)n[nH]1,-,-,.,-,1.5,-
CC1=Nc2cc(C(=O)NCC3CCCO3)ccc2Sc2ccc(Br)cc21 (stereo not drawn),-,-,-,-,-,-
CO[C@H]1CN(C)C(=O)c2ccc(NC(=O)C3CC3)cc2OC[C@H](C)N(C(=O)c2ccccc2F)C[C@H]1C,-,.,-,.,-,.
C[C@H](CO)N1C[C@H](C)[C@@H](CN(C)S(=O)(=O)c2cn(C)cn2)OCCCC[C@H](C)Oc2ccc(NC(=O)CCC(F)(F)F)cc2C1=O,-,.,-,.,-,.
COC(=O)[C@@]12C[C@@H](CC(=O)NCc3cccc4ccccc34)C(=O)N(Cc3cccc4ccccc34)C1=CCC(C)(C)C2,-,.,.,.,-,.
O=C(NC[C@H]1CC[C@H]2[C@H](CN2Cc2cccc(Cl)c2)O1)C1CCC1,-,.,.,.,.,.
CCCN1C[C@H](C)[C@@H](OC)CN(C)C(=O)c2ccc(NS(=O)(=O)c3ccccc3)cc2OC[C@H]1C,-,.,-,.,-,.
Cc1ccccc1NS(=O)(=O)c1ccc2[nH]c(=O)[nH]c2c1,-,-,.,-,43,-
Cc1cc(C)cc(Cn2cc(CN3CC(N4CCN(CCO)CC4)CS3(=O)=O)nn2)c1 (stereo not drawn),29.3,.,.,.,-,.
Cc1ccc(S(=O)(=O)N2CCOCC2)cc1NC(=O)COC(=O)c1n[nH]c(=O)c2ccccc12,16,-,.,-,-,-
O=C(/C=C/c1cccs1)Nc1nccs1,-,-,.,-,-,-
COc1ccc(CSc2nnc(NC(C)=O)s2)cc1[N+](=O)[O-],-,-,.,-,-,-
O=C(c1ccc(C(F)(F)F)cc1)C1CCCN(C(=O)CN2CCCC2=O)C1 (stereo not drawn),-,-,-,-,43,-
C[C@H]1CN([C@@H](C)CO)C(=O)c2cc(NC(=O)C3CC3)ccc2O[C@H]1CN(C)Cc1ccc2c(c1)OCO2,-,.,-,.,-,.
CC1=CC(=C(C#N)C#N)C=C(C)N1CCN1CCN(C(=O)Nc2ccc(Cl)c(Cl)c2)CC1,.,50.3,.,-,.,-
N#CC(OC(=O)c1ccccc1)c1cccc([N+](=O)[O-])c1 (stereo not drawn),-,-,-,72.0,-,-
COc1ccc(CN(C)C[C@H]2Oc3ccc(NC(=O)C4CCCCC4)cc3CC(=O)N([C@@H](C)CO)C[C@H]2C)cc1,-,.,-,.,1.7,.
Cc1noc(C)c1NC(=O)N(C)C[C@@H]1Oc2ncc(Br)cc2C(=O)N([C@@H](C)CO)C[C@H]1C,30.5!,.,-,.,-,.
